# Results published in the supplement of paper PMC4466140.
# What was measured:
# Experiment in all cases: SPOT peptide array binding signal intensity (averaged, normalized) (arbitrary units (background-subtracted, floor 0; scale differs between SH3 domains)); higher = stronger binding of the SH3 domain to the peptide
# AgAbp1 = biological target: AgAbp1
# Procedure, shortened: (§1)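 Cellulose membranes carried synthetic 15-mer peptides with cysteines swapped for serines. These were incubated overnight at 4°C with 10 μg/ml of GST-fused SH3 domains from four yeast species in TBS-based blocking buffer. Binding signal, detected with anti-GST antibody and quantified in Genespotter, is the normalized, background-subtracted spot intensity averaged over replicates, in arbitrary units specific to each domain.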
# AgBbc1 = biological target: AgBbc1
# Procedure, shortened: as §1
# AgBem1-D1 = biological target: AgBem1-D1
# Procedure, shortened: as §1
# AgBzz1-D1 = biological target: AgBzz1-D1
# Procedure, shortened: as §1
# AgBzz1-D2 = biological target: AgBzz1-D2
# Procedure, shortened: as §1
# AgCyk3 = biological target: AgCyk3
# Procedure, shortened: as §1
# AgFus1 = biological target: AgFus1
# Procedure, shortened: as §1
# AgHof1 = biological target: AgHof1
# Procedure, shortened: as §1
# AgHse1 = biological target: AgHse1
# Procedure, shortened: as §1
# AgLsb1 = biological target: AgLsb1
# Procedure, shortened: as §1
# AgLsb4 = biological target: AgLsb4
# Procedure, shortened: as §1
# AgMyo5 = biological target: AgMyo5
# Procedure, shortened: as §1
# AgNbp2 = biological target: AgNbp2
# Procedure, shortened: as §1
# AgRvs167 = biological target: AgRvs167
# Procedure, shortened: as §1
# AgSho1 = biological target: AgSho1
# Procedure, shortened: as §1
# AgSla1-D1-D2 = biological target: AgSla1-D1-D2
# Procedure, shortened: as §1
# AgSla1-D3 = biological target: AgSla1-D3
# Procedure, shortened: as §1
# CaAbp1-D1 = biological target: CaAbp1-D1
# Procedure, shortened: as §1
# CaAbp1-D2 = biological target: CaAbp1-D2
# Procedure, shortened: as §1
# CaBbc1 = biological target: CaBbc1
# Procedure, shortened: as §1
# CaBem1-D1 = biological target: CaBem1-D1
# Procedure, shortened: as §1
# CaBzz1-D1 = biological target: CaBzz1-D1
# Procedure, shortened: as §1
# CaBzz1-D2 = biological target: CaBzz1-D2
# Procedure, shortened: as §1
# CaCyk3 = biological target: CaCyk3
# Procedure, shortened: as §1
# CaFus1 = biological target: CaFus1
# Procedure, shortened: as §1
# CaHof1 = biological target: CaHof1
# Procedure, shortened: as §1
# CaHse1 = biological target: CaHse1
# Procedure, shortened: as §1
# CaLsb1 = biological target: CaLsb1
# Procedure, shortened: as §1
# CaLsb4 = biological target: CaLsb4
# Procedure, shortened: as §1
# CaMyo5 = biological target: CaMyo5
# Procedure, shortened: as §1
# CaNbp2 = biological target: CaNbp2
# Procedure, shortened: as §1
# CaRvs167 = biological target: CaRvs167
# Procedure, shortened: as §1
# CaRvs167-3 = biological target: CaRvs167-3
# Procedure, shortened: as §1
# CaSho1 = biological target: CaSho1
# Procedure, shortened: as §1
# CaSla1-D1-D2 = biological target: CaSla1-D1-D2
# Procedure, shortened: as §1
# CaSla1-D3 = biological target: CaSla1-D3
# Procedure, shortened: as §1
# ScAbp1 = biological target: ScAbp1
# Procedure, shortened: as §1
# ScBbc1 = biological target: ScBbc1
# Procedure, shortened: as §1
# ScBem1-D1 = biological target: ScBem1-D1
# Procedure, shortened: as §1
# ScBzz1-D1 = biological target: ScBzz1-D1
# Procedure, shortened: as §1
# ScBzz1-D2 = biological target: ScBzz1-D2
# Procedure, shortened: as §1
# ScCyk3 = biological target: ScCyk3
# Procedure, shortened: as §1
# ScFus1 = biological target: ScFus1
# Procedure, shortened: as §1
# ScHof1 = biological target: ScHof1
# Procedure, shortened: as §1
# ScHse1 = biological target: ScHse1
# Procedure, shortened: as §1
# ScLsb1 = biological target: ScLsb1
# Procedure, shortened: as §1
# ScLsb2 = biological target: ScLsb2
# Procedure, shortened: as §1
# ScLsb3 = biological target: ScLsb3
# Procedure, shortened: as §1
# ScLsb4 = biological target: ScLsb4
# Procedure, shortened: as §1
# ScMyo3 = biological target: ScMyo3
# Procedure, shortened: as §1
# ScMyo5 = biological target: ScMyo5
# Procedure, shortened: as §1
# ScNbp2 = biological target: ScNbp2
# Procedure, shortened: as §1
# ScPex13 = biological target: ScPex13
# Procedure, shortened: as §1
# ScRvs167 = biological target: ScRvs167
# Procedure, shortened: as §1
# ScSho1 = biological target: ScSho1
# Procedure, shortened: as §1
# ScSla1-D1-D2 = biological target: ScSla1-D1-D2
# Procedure, shortened: as §1
# ScSla1-D3 = biological target: ScSla1-D3
# Procedure, shortened: as §1
# SpAbp1-D1 = biological target: SpAbp1-D1
# Procedure, shortened: as §1
# SpBbc1 = biological target: SpBbc1
# Procedure, shortened: as §1
# SpBzz1-D1 = biological target: SpBzz1-D1
# Procedure, shortened: as §1
# SpBzz1-D2 = biological target: SpBzz1-D2
# Procedure, shortened: as §1
# SpCyk3 = biological target: SpCyk3
# Procedure, shortened: as §1
# SpHof1 = biological target: SpHof1
# Procedure, shortened: as §1
# SpHof1-2 = biological target: SpHof1-2
# Procedure, shortened: as §1
# SpHof1-3 = biological target: SpHof1-3
# Procedure, shortened: as §1
# SpHse1 = biological target: SpHse1
# Procedure, shortened: as §1
# SpLsb1 = biological target: SpLsb1
# Procedure, shortened: as §1
# SpLsb4 = biological target: SpLsb4
# Procedure, shortened: as §1
# SpMyo1 = biological target: SpMyo1
# Procedure, shortened: as §1
# SpNbp2 = biological target: SpNbp2
# Procedure, shortened: as §1
# SpPex13 = biological target: SpPex13
# Procedure, shortened: as §1
# SpRvs167 = biological target: SpRvs167
# Procedure, shortened: as §1
# SpSla1-D1-D2 = biological target: SpSla1-D1-D2
# Procedure, shortened: as §1
# SpSla1-D3 = biological target: SpSla1-D3
# Procedure, shortened: as §1
binder,measurement,setting,value
SKSRLLIELPEGFFT,SPOT peptide array binding signal intensity,AgAbp1,2
same,SPOT peptide array binding signal intensity,AgBbc1,0.5
same,SPOT peptide array binding signal intensity,AgBem1-D1,≤ 0
same,SPOT peptide array binding signal intensity,AgBzz1-D1,59
same,SPOT peptide array binding signal intensity,AgBzz1-D2,78
same,SPOT peptide array binding signal intensity,AgCyk3,1
same,SPOT peptide array binding signal intensity,AgFus1,322
same,SPOT peptide array binding signal intensity,AgHof1,18.5
same,SPOT peptide array binding signal intensity,AgHse1,16
same,SPOT peptide array binding signal intensity,AgLsb1,≤ 0
same,SPOT peptide array binding signal intensity,AgLsb4,46
same,SPOT peptide array binding signal intensity,AgMyo5,≤ 0
same,SPOT peptide array binding signal intensity,AgNbp2,≤ 0
same,SPOT peptide array binding signal intensity,AgRvs167,0.5
same,SPOT peptide array binding signal intensity,AgSho1,≤ 0
same,SPOT peptide array binding signal intensity,AgSla1-D1-D2,67
same,SPOT peptide array binding signal intensity,AgSla1-D3,0.25
same,SPOT peptide array binding signal intensity,CaAbp1-D1,≤ 0
same,SPOT peptide array binding signal intensity,CaAbp1-D2,≤ 0
same,SPOT peptide array binding signal intensity,CaBbc1,19.5
same,SPOT peptide array binding signal intensity,CaBem1-D1,8.5
same,SPOT peptide array binding signal intensity,CaBzz1-D1,82.5
same,SPOT peptide array binding signal intensity,CaBzz1-D2,18.8
same,SPOT peptide array binding signal intensity,CaCyk3,≤ 0
same,SPOT peptide array binding signal intensity,CaFus1,1020
same,SPOT peptide array binding signal intensity,CaHof1,≤ 0
same,SPOT peptide array binding signal intensity,CaHse1,5.25
same,SPOT peptide array binding signal intensity,CaLsb1,≤ 0
same,SPOT peptide array binding signal intensity,CaLsb4,≤ 0
same,SPOT peptide array binding signal intensity,CaMyo5,117
same,SPOT peptide array binding signal intensity,CaNbp2,34.5
same,SPOT peptide array binding signal intensity,CaRvs167,1.83
same,SPOT peptide array binding signal intensity,CaRvs167-3,51.8
same,SPOT peptide array binding signal intensity,CaSho1,56.5
same,SPOT peptide array binding signal intensity,CaSla1-D1-D2,≤ 0
same,SPOT peptide array binding signal intensity,CaSla1-D3,22
same,SPOT peptide array binding signal intensity,ScAbp1,≤ 0
same,SPOT peptide array binding signal intensity,ScBbc1,1
same,SPOT peptide array binding signal intensity,ScBem1-D1,11.5
same,SPOT peptide array binding signal intensity,ScBzz1-D1,75.5
same,SPOT peptide array binding signal intensity,ScBzz1-D2,125
same,SPOT peptide array binding signal intensity,ScCyk3,7
same,SPOT peptide array binding signal intensity,ScFus1,317
same,SPOT peptide array binding signal intensity,ScHof1,1.5
same,SPOT peptide array binding signal intensity,ScHse1,89
same,SPOT peptide array binding signal intensity,ScLsb1,≤ 0
same,SPOT peptide array binding signal intensity,ScLsb2,≤ 0
same,SPOT peptide array binding signal intensity,ScLsb3,≤ 0
same,SPOT peptide array binding signal intensity,ScLsb4,≤ 0
same,SPOT peptide array binding signal intensity,ScMyo3,1
same,SPOT peptide array binding signal intensity,ScMyo5,0.5
same,SPOT peptide array binding signal intensity,ScNbp2,≤ 0
same,SPOT peptide array binding signal intensity,ScPex13,≤ 0
same,SPOT peptide array binding signal intensity,ScRvs167,0.667
same,SPOT peptide array binding signal intensity,ScSho1,145
same,SPOT peptide array binding signal intensity,ScSla1-D1-D2,≤ 0
same,SPOT peptide array binding signal intensity,ScSla1-D3,15
same,SPOT peptide array binding signal intensity,SpAbp1-D1,≤ 0
same,SPOT peptide array binding signal intensity,SpBbc1,≤ 0
same,SPOT peptide array binding signal intensity,SpBzz1-D1,68.5
same,SPOT peptide array binding signal intensity,SpBzz1-D2,0.25
same,SPOT peptide array binding signal intensity,SpCyk3,1
same,SPOT peptide array binding signal intensity,SpHof1,204
same,SPOT peptide array binding signal intensity,SpHof1-2,13.5
same,SPOT peptide array binding signal intensity,SpHof1-3,7.5
same,SPOT peptide array binding signal intensity,SpHse1,45.5
same,SPOT peptide array binding signal intensity,SpLsb1,≤ 0
same,SPOT peptide array binding signal intensity,SpLsb4,≤ 0
same,SPOT peptide array binding signal intensity,SpMyo1,0.5
same,SPOT peptide array binding signal intensity,SpNbp2,≤ 0
same,SPOT peptide array binding signal intensity,SpPex13,≤ 0
same,SPOT peptide array binding signal intensity,SpRvs167,2
same,SPOT peptide array binding signal intensity,SpSla1-D1-D2,≤ 0
same,SPOT peptide array binding signal intensity,SpSla1-D3,≤ 0
ILARAILTIPRVLDK,SPOT peptide array binding signal intensity,AgAbp1,2
same,SPOT peptide array binding signal intensity,AgBbc1,50
same,SPOT peptide array binding signal intensity,AgBem1-D1,162
same,SPOT peptide array binding signal intensity,AgBzz1-D1,107
same,SPOT peptide array binding signal intensity,AgBzz1-D2,121
same,SPOT peptide array binding signal intensity,AgCyk3,11
same,SPOT peptide array binding signal intensity,AgFus1,1100
same,SPOT peptide array binding signal intensity,AgHof1,34.5
same,SPOT peptide array binding signal intensity,AgHse1,500
same,SPOT peptide array binding signal intensity,AgLsb1,1.5
same,SPOT peptide array binding signal intensity,AgLsb4,1390
same,SPOT peptide array binding signal intensity,AgMyo5,1
same,SPOT peptide array binding signal intensity,AgNbp2,279
same,SPOT peptide array binding signal intensity,AgRvs167,12
same,SPOT peptide array binding signal intensity,AgSho1,516
same,SPOT peptide array binding signal intensity,AgSla1-D1-D2,58
same,SPOT peptide array binding signal intensity,AgSla1-D3,12
same,SPOT peptide array binding signal intensity,CaAbp1-D1,30
same,SPOT peptide array binding signal intensity,CaAbp1-D2,20
same,SPOT peptide array binding signal intensity,CaBbc1,68.5
same,SPOT peptide array binding signal intensity,CaBem1-D1,33.5
same,SPOT peptide array binding signal intensity,CaBzz1-D1,625
same,SPOT peptide array binding signal intensity,CaBzz1-D2,247
same,SPOT peptide array binding signal intensity,CaCyk3,35
same,SPOT peptide array binding signal intensity,CaFus1,1530
same,SPOT peptide array binding signal intensity,CaHof1,2.25
same,SPOT peptide array binding signal intensity,CaHse1,130
same,SPOT peptide array binding signal intensity,CaLsb1,2.25
same,SPOT peptide array binding signal intensity,CaLsb4,62.5
same,SPOT peptide array binding signal intensity,CaMyo5,12.5
